Reference: PubChem BioAssay (Tox21)
Where “and” joins values, the source holds several entries; their conditions need not be identical. Identical values can stand only once. Results filed as inconclusive are left out. Values without a mark were called inactive. Calls of active or inactive are those of the source. The call rests on the fitted dose curve; in most records, active means well fitted curve in the direction sought with a large enough effect in the repeat runs; inconclusive means weak or mixed curves; inactive means no such curve, though single readings can be large; an effect the other way counts as inactive or inconclusive.

Assay: qHTS assay for identifying genotoxic compounds that show differential cytotoxicity against isogenic chicken DT40 cell lines with known DNA damage response pathways - Rad54/Ku70 mutant cell line (AID 743015); further: nearly all actives have a fitted effect of over 60% in size; further: potency means the concentration at half of the fitted maximal effect
Details: DT40 Rad54/Ku70 mutant viability, CellTiter-Glo, 40 h; series mostly up to 66.8 µM; activity change, negative = cytotoxicity: at the top concentration
On the % scale 0 is the no-effect control and ±100 the full control effect.

Row | SMILES | Potency | activity change, negative = cytotoxicity
1 | O=C(O)CN(CCN(CC(=O)O)CC(=O)O)CCN(CC(=O)O)CC(=O)O | 18.8 µM (active) | 
2 | CCN(CCCc1ccccc1)CCCc1ccccc1 | 2.27 µM (active) | 
3 | CC(C)S |  | 7.74% [at 95.1 µM]
4 | CC1(C)C(=O)N(Cl)C(=O)N1Br |  | -29.9%
5 | ClC(Cl)Cl | inactive | 
6 | CCNCCO |  | 14.3%
7 | CCc1nnc(NS(=O)(=O)c2ccc(N)cc2)s1 |  | 0.0543%
8 | O=S(=O)(O)C(F)(F)F |  | 1.63%
9 | CC1CN(c2ccccc2)NC1=O (stereo not drawn) |  | 0.91%
10 | COc1ccc(S(=O)(=O)Nc2nnc(CC(C)C)s2)cc1 | inactive | 
11 | COc1cc(Cl)ccc1Cl |  | 7.67% [at 95.1 µM]
12 | C[C@]12C(=O)OC(=O)[C@H]1[C@H]1C=C[C@@H]2C1 |  | 4.74% [at 95.1 µM]
13 | CC(C)C[C@H](NC(=O)OCC1c2ccccc2-c2ccccc21)C(=O)O |  | -5.56%
14 | O=c1[nH]c(=O)n([C@H]2C[C@H](O)[C@@H](CO)O2)cc1C(F)(F)F | 0.188 µM (active) | 
15 | CC(C)(CO)[C@@H](O)C(=O)NCCC(=O)O | inactive | 
16 | O=c1oc2c(O)c(O)cc3c(=O)oc4c(O)c(O)cc1c4c23 |  | -6.7%
17 | O=C(O)c1ccccc1Nc1cc(Cl)ccc1C(=O)O |  | 3.33%
18 | CC(=O)Nc1ccc(C)c(Cl)c1 |  | -3.17%

Row | SMILES | Potency | activity change, negative = cytotoxicity
19 | Cc1cccc(C)c1NC(=O)CN1CCCCCC1 |  | -2.39%
20 | CCOC(=O)C1CC(=O)C(=C(O)C2CC2)C(=O)C1 (stereo not drawn) |  | -2.84%
21 | CC1=C(O)C(=O)OC1C (stereo not drawn) |  | 2.75%
22 | CC(C)=CCCC(C)CCOC=O (stereo not drawn) | 27.3 µM (active) | 
23 | Oc1ccccc1F |  | 9.71%
24 | NC/C=C/C(=O)O |  | 6.88%
25 | CCCCCCCCc1ccc(S(=O)(=O)O)cc1 |  | -7.36%
26 | COC(=O)c1ccc(OC)cc1 |  | -1.57%
27 | CCc1cc(Cl)c(OC)c(C(=O)NC[C@@H]2CCCN2CC)c1O | 11.9 µM (active) and 10.1 µM (active) | 
28 | FC(F)(F)c1ccccc1 |  | 1.79%
29 | C=CC1CO1 (stereo not drawn) |  | -0.325% [at 95.1 µM]
30 | OCCN1CCN(CCO)CC1 |  | -1.98% [at 95.1 µM]
31 | CN1CCN(c2c(F)cc3c(=O)c(C(=O)O)cn4c3c2SCC4)CC1 | 21.1 µM (active) | 
32 | COc1ccc2nc(NC(=O)Nc3ccccc3)sc2c1 | 16.8 µM (active) | 
33 | CC(=O)Oc1cc(C(C)C)c(OCCN(C)C)cc1C |  | 7.64% [at 30.7 µM]
34 | CC/C=C\CCOC(=O)CCCCC |  | 3.66%
35 | CCCCOc1cc(C(=O)NCCN(CC)CC)c2ccccc2n1 | 10.1 µM (active) | 
36 | CC1=NN(c2cc(Cl)c(S(=O)(=O)O)cc2Cl)C(=O)C1N=Nc1ccc(S(=O)(=O)O)cc1 (stereo not drawn) |  | -3.77%

Assay: qHTS assay to identify small molecule antagonists of the androgen receptor (AR) signaling pathway - cell viability counter screen (AID 743033; further: nearly all actives have a fitted effect of over 45% in size)
Details: AR-bla HEK293 viability, CellTiter-Glo luminescence, 16 h; series mostly up to 58.5 µM; activity change, negative = cytotoxicity: at the top concentration

Row | SMILES | activity change, negative = cytotoxicity | outcome
37 | O=C(O)CN(CCN(CC(=O)O)CC(=O)O)CCN(CC(=O)O)CC(=O)O | 1.36% | 
38 | CCN(CCCc1ccccc1)CCCc1ccccc1 | -9.95% [at 27 µM] | 
39 | CC(C)S | 0.905% [at 78.9 µM] | 
40 | CC1(C)C(=O)N(Cl)C(=O)N1Br | 3.16% | 
41 | ClC(Cl)Cl |  | inactive
42 | CCNCCO | -5.75% | 
43 | CCc1nnc(NS(=O)(=O)c2ccc(N)cc2)s1 | 6.3% | 
44 | O=S(=O)(O)C(F)(F)F | -2.56% | 
45 | CC1CN(c2ccccc2)NC1=O (stereo not drawn) | -14.4% | 
46 | COc1ccc(S(=O)(=O)Nc2nnc(CC(C)C)s2)cc1 |  | inactive
47 | COc1cc(Cl)ccc1Cl | -3.25% [at 78.9 µM] | 
48 | C[C@]12C(=O)OC(=O)[C@H]1[C@H]1C=C[C@@H]2C1 | 8.26% [at 78.9 µM] | 
49 | CC(C)C[C@H](NC(=O)OCC1c2ccccc2-c2ccccc21)C(=O)O | 3.26% | 
50 | O=c1[nH]c(=O)n([C@H]2C[C@H](O)[C@@H](CO)O2)cc1C(F)(F)F | -1.16% | 
51 | CC(C)(CO)[C@@H](O)C(=O)NCCC(=O)O |  | inactive
52 | O=c1oc2c(O)c(O)cc3c(=O)oc4c(O)c(O)cc1c4c23 | 26.3% | 
53 | O=C(O)c1ccccc1Nc1cc(Cl)ccc1C(=O)O | -2.07% | 
54 | CC(=O)Nc1ccc(C)c(Cl)c1 | -0.884% | 

Row | SMILES | activity change, negative = cytotoxicity | outcome
55 | Cc1cccc(C)c1NC(=O)CN1CCCCCC1 | 0.6% | 
56 | CCOC(=O)C1CC(=O)C(=C(O)C2CC2)C(=O)C1 (stereo not drawn) | 7.82% | 
57 | CC1=C(O)C(=O)OC1C (stereo not drawn) | 1.26% | 
58 | CC(C)=CCCC(C)CCOC=O (stereo not drawn) | -12.8% | 
59 | Oc1ccccc1F | 2.15% | 
60 | NC/C=C/C(=O)O | -1.09% | 
61 | CCCCCCCCc1ccc(S(=O)(=O)O)cc1 | -6.58% | 
62 | COC(=O)c1ccc(OC)cc1 | 2.19% | 
63 | CCc1cc(Cl)c(OC)c(C(=O)NC[C@@H]2CCCN2CC)c1O |  | inactive
64 | FC(F)(F)c1ccccc1 | 4.63% | 
65 | C=CC1CO1 (stereo not drawn) | 7.84% [at 78.9 µM] | 
66 | OCCN1CCN(CCO)CC1 | 0.834% [at 78.9 µM] | 
67 | CN1CCN(c2c(F)cc3c(=O)c(C(=O)O)cn4c3c2SCC4)CC1 | -19.8% | 
68 | COc1ccc2nc(NC(=O)Nc3ccccc3)sc2c1 | -17.7% | 
69 | CC(=O)Oc1cc(C(C)C)c(OCCN(C)C)cc1C | 2.06% [at 27 µM] | 
70 | CC/C=C\CCOC(=O)CCCCC | 10% | 
71 | CCCCOc1cc(C(=O)NCCN(CC)CC)c2ccccc2n1 | -5.68% [at 27 µM] | 
72 | CC1=NN(c2cc(Cl)c(S(=O)(=O)O)cc2Cl)C(=O)C1N=Nc1ccc(S(=O)(=O)O)cc1 (stereo not drawn) | 0.294% | 

Assay: qHTS assay to identify small molecule antagonists of the androgen receptor (AR) signaling pathway using the MDA cell line - cell viability counter screen (AID 743041; further: nearly all actives have a fitted effect of over 45% in size)
Details: MDA-kb2 viability, CellTiter-Fluor, 16 h, cells co-treated with R1881 androgen agonist; series mostly up to 70.3 µM; viability change, negative = cytotoxic: at the top concentration
Procedure, shortened: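 Cells were plated at 3,000 per well and left 5 h. Compounds in DMSO were then pinned in, followed by R1881. After 16 h at 37C, CellTiter-Fluor fluorescence gave viability.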

Row | SMILES | viability change, negative = cytotoxic | Potency
73 | O=C(O)CN(CCN(CC(=O)O)CC(=O)O)CCN(CC(=O)O)CC(=O)O | -6.89% | 
74 | CCN(CCCc1ccccc1)CCCc1ccccc1 | 8.95% [at 32.5 µM] | 
75 | CC(C)S | -2.79% [at 95 µM] | 
76 | CC1(C)C(=O)N(Cl)C(=O)N1Br | -0.0285% | 
77 | ClC(Cl)Cl | -0.607% | 
78 | CCNCCO | 5.69% | 
79 | CCc1nnc(NS(=O)(=O)c2ccc(N)cc2)s1 | 4.11% | 
80 | O=S(=O)(O)C(F)(F)F | -2.95% | 
81 | CC1CN(c2ccccc2)NC1=O (stereo not drawn) | 7.77% | 
82 | COc1ccc(S(=O)(=O)Nc2nnc(CC(C)C)s2)cc1 |  | inactive
83 | COc1cc(Cl)ccc1Cl | -3.92% [at 95 µM] | 
84 | C[C@]12C(=O)OC(=O)[C@H]1[C@H]1C=C[C@@H]2C1 | 5.61% [at 95 µM] | 
85 | CC(C)C[C@H](NC(=O)OCC1c2ccccc2-c2ccccc21)C(=O)O | 0.782% | 
86 | O=c1[nH]c(=O)n([C@H]2C[C@H](O)[C@@H](CO)O2)cc1C(F)(F)F | 3.25% | 
87 | CC(C)(CO)[C@@H](O)C(=O)NCCC(=O)O |  | inactive
88 | O=c1oc2c(O)c(O)cc3c(=O)oc4c(O)c(O)cc1c4c23 | -4.88% | 
89 | O=C(O)c1ccccc1Nc1cc(Cl)ccc1C(=O)O | -1.02% | 
90 | CC(=O)Nc1ccc(C)c(Cl)c1 | 8.01% | 

Row | SMILES | viability change, negative = cytotoxic | Potency
91 | Cc1cccc(C)c1NC(=O)CN1CCCCCC1 | -10.9% | 
92 | CCOC(=O)C1CC(=O)C(=C(O)C2CC2)C(=O)C1 (stereo not drawn) | -4.19% | 
93 | CC1=C(O)C(=O)OC1C (stereo not drawn) | -0.83% | 
94 | CC(C)=CCCC(C)CCOC=O (stereo not drawn) | 0.193% | 
95 | Oc1ccccc1F | -0.869% | 
96 | NC/C=C/C(=O)O | -4.48% | 
97 | CCCCCCCCc1ccc(S(=O)(=O)O)cc1 | 0.608% | 
98 | COC(=O)c1ccc(OC)cc1 | 4.21% | 
99 | CCc1cc(Cl)c(OC)c(C(=O)NC[C@@H]2CCCN2CC)c1O |  | inactive
100 | FC(F)(F)c1ccccc1 | -2.48% | 
101 | C=CC1CO1 (stereo not drawn) | 2.01% [at 95 µM] | 
102 | OCCN1CCN(CCO)CC1 | 3.67% [at 95 µM] | 
103 | CN1CCN(c2c(F)cc3c(=O)c(C(=O)O)cn4c3c2SCC4)CC1 | -1.22% | 
104 | COc1ccc2nc(NC(=O)Nc3ccccc3)sc2c1 | 5.99% | 
105 | CC(=O)Oc1cc(C(C)C)c(OCCN(C)C)cc1C | -1.45% [at 32.5 µM] | 
106 | CC/C=C\CCOC(=O)CCCCC | -3.29% | 
107 | CCCCOc1cc(C(=O)NCCN(CC)CC)c2ccccc2n1 | 7.77% [at 32.5 µM] | 
108 | CC1=NN(c2cc(Cl)c(S(=O)(=O)O)cc2Cl)C(=O)C1N=Nc1ccc(S(=O)(=O)O)cc1 (stereo not drawn) | 0.111% | 
